The subject of test [1] is MCC-13. The experiment in a line: qHTS assay to identify novel small-molecules to repurpose for Merkel cell carcinoma treatment (AID 1296009). Further: nearly all actives have a fitted effect of over 60% in size. Particulars: MCC and control cell lines, CellTiter-Glo viability, 72 h; series mostly up to 46 µM. The essentials: (§1)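 Cell viability measured by CellTiter-Glo following 72 hr compound treatment at 37 degree celsius, with NPC and MIPE libraries tested in 8- and 11-point concentration series.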

Test [2] concerns MCC-26. The description is as above. As to conditions: MCC and control cell lines, CellTiter-Glo viability, 72 h; series mostly up to 46 µM. Summed up:
as §1
Background: Cellular ATP, detected with luciferase, serves as a proxy for viable cell number.

The subject of test [3] is MKL-1. The test is described as above. Particulars: MCC and control cell lines, CellTiter-Glo viability, 72 h; series mostly up to 46 µM. Summed up:
as §1

Test [4] relates to MKL-2. The description is as above. Particulars: MCC and control cell lines, CellTiter-Glo viability, 72 h; series mostly up to 46 µM. The essentials:
as §1

Test [5] relates to UISO. The test is described as above. As to conditions: MCC and control cell lines, CellTiter-Glo viability, 72 h; series mostly up to 46 µM. The essentials: as §1
Test [6] concerns WaGa. Described as above. Particulars: MCC and control cell lines, CellTiter-Glo viability, 72 h; series mostly up to 46 µM. Summed up:
as §1

In test [7] the test system is CASKI. Description: Primary qHTS to identify gynecologic anti-cancer compounds using libraries of approved drugs and bioactive compounds (AID 1345084). Further: nearly all actives have a fitted effect of over 55% in size. As to conditions: Gynecologic cancer cell panel viability, ATPlite luminescence, 48 h; series mostly up to 57.5 µM. The essentials:
(§2)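 Five-point cytotoxicity, 48 h drug exposure at 37 C, 5% CO2, on cells seeded 16 h beforehand. ATP content read by ATPlite luminescence.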
A general note: qHTS replaces the single test concentration by a dilution series.

Test [8] relates to Es-2. The description is as above. As to conditions: Gynecologic cancer cell panel viability, ATPlite luminescence, 48 h; series mostly up to 57.5 µM. The essentials:
as §2

In test [9] the test system is HeLa. The test is described as above. As to conditions: Gynecologic cancer cell panel viability, ATPlite luminescence, 48 h; series mostly up to 57.5 µM. The essentials:
as §2

The subject of test [10] is Hek293T. Described as above. Particulars: Gynecologic cancer cell panel viability, ATPlite luminescence, 48 h, control line for the selectivity index; series mostly up to 57.5 µM. The essentials: as §2
Test [11] concerns JEG-3. The test is described as above. As to conditions: Gynecologic cancer cell panel viability, ATPlite luminescence, 48 h; series mostly up to 57.5 µM. Summed up:
as §2

In test [12] the test system is OV90. The test is described as above. As to conditions: Gynecologic cancer cell panel viability, ATPlite luminescence, 48 h; series mostly up to 57.5 µM. Summed up: as §2
Test [13] concerns PA-1. The test is described as above. Particulars: Gynecologic cancer cell panel viability, ATPlite luminescence, 48 h; series mostly up to 57.5 µM. Summed up:
as §2

The test system of test [14] is Tov-21-G. The test is described as above. As to conditions: Gynecologic cancer cell panel viability, ATPlite luminescence, 48 h; series mostly up to 57.5 µM. Summed up:
as §2

Test [15] concerns Tov112D. The description is as above. Particulars: Gynecologic cancer cell panel viability, ATPlite luminescence, 48 h; series mostly up to 57.5 µM. Summed up:
as §2

Test [16] relates to C33A. The test is described as above. As to conditions: Gynecologic cancer cell panel viability, ATPlite luminescence, 48 h; series mostly up to 57.5 µM. Summed up:
as §2

Test [17] relates to SKOV3. The test is described as above. As to conditions: Gynecologic cancer cell panel viability, ATPlite luminescence, 48 h; series mostly up to 57.5 µM. Summed up: as §2
In test [18] the test system is CAOV3. The description is as above. Particulars: Gynecologic cancer cell panel viability, ATPlite luminescence, 48 h; series mostly up to 57.5 µM. Summed up: as §2

Results filed as inconclusive are left out. Values without a mark were called inactive. Active and inactive are the calls of the source. The call rests on the fitted dose curve; in most records, active means well fitted curve in the direction sought with a large enough effect; inconclusive means small, poorly fitted or top-dose-only effect, or another doubt; inactive means no such curve, though single readings can be large; an effect the other way counts as inactive or inconclusive.
Potency means the concentration at half of the fitted maximal effect.

Regarding `O=C(O)CNC(=O)CNC(=O)CNC(=O)CSC(=O)c1ccccc1`, the Potency result in [1], in test [2], in test [3], in [4], in [5] and in [6] was “inactive” each time. Besides, the Potency entry in [7], in test [8], in test [9], in test [10], in test [11] and in test [12] was “inactive” throughout. Moreover, the Potency result in [13], in test [14] and in [15] was “inactive” in each case.

With `C[N+](C)(CCOc1ccccc1)Cc1cccs1`, the Potency result in test [1], in [2], in [3], in [4], in [5] and in test [16] was “inactive” in each case. Moreover, the Potency result in test [7], in test [8], in [9], in test [10], in [11] and in test [12] was “inactive” each time. Also, the Potency result in [13], in [17], in [14] and in test [15] was “inactive” each time.

Turning to `Cc1cc2nc3ccc(=[N+](C)C)cc-3sc2cc1N`, the Potency in test [1] was 2.99 µM (active); in test [2] it was 11.9 µM (active); in test [3], 0.596 µM (active); in test [4], 0.531 µM (active); in [5], 1.68 µM (active); in [6] it was 0.668 µM (active). Besides, the Potency is 3.98 µM (active) in [16]; 12.6 µM (active) in test [7]; 14.1 µM (active) in [8]; 14.1 µM (active) in [10]; 22.4 µM (active) in test [12]; 3.55 µM (active) in test [13]. Further, the Potency in test [17] was 35.5 µM (active); in test [14], 28.2 µM (active); in [15] it was 12.6 µM (active).

On to `COc1ccc(OC(=O)N(CC(=O)O)Cc2ccc(OCCc3nc(-c4ccccc4)oc3C)cc2)cc1`, for which the Potency result in [1], in [2], in [3], in test [4], in test [5] and in test [6] was “inactive” in each case. Also, the Potency entry in [16], in test [7], in test [8], in [9], in [10] and in test [11] was “inactive” each time. Also, the Potency entry in [12], in test [13], in test [17], in [14] and in test [15] was “inactive” each time.

For `Oc1cccc2[nH]ccc12`, the Potency entry in test [1], in test [2], in test [3], in [4], in test [16] and in test [18] was “inactive” in each case. Besides, the Potency result in [7], in [8], in [9], in [10], in test [11] and in [12] was “inactive” in each case. In addition, the Potency entry in [13], in test [17], in test [14] and in [15] was “inactive” throughout. For the same molecule, the Potency in test [5] was 26.6 µM (active).

Regarding `CC(C)OC(=O)c1cc2c(OCC(O)CNC(C)(C)C)cccc2[nH]1` (stereo unspecified), the Potency result in test [1], in test [2], in [3], in [4], in test [5] and in [6] was “inactive” each time. The Potency entry in [16], in test [7], in test [8], in test [11], in test [13] and in [14] was “inactive” in each case. The Potency entry in test [15] is “inactive”.

With `CC(C)C(=O)Nc1cccc(C2CN3CCSC3=N2)c1` (stereo unspecified), the Potency result in test [1], in test [2], in test [3], in test [4], in test [5] and in [6] was “inactive” in each case. The Potency result in test [16], in [7], in test [8], in [9], in test [10] and in test [11] was “inactive” each time. The Potency entry in test [12], in [13], in [17], in [14] and in test [15] was “inactive” throughout.

In the case of `O=C(OCCN1CCOCC1)c1cccnc1Nc1cccc(C(F)(F)F)c1`, the Potency entry in test [1], in test [2], in test [3], in [4], in test [5] and in test [16] was “inactive” in each case. Further, the Potency entry in test [18], in [7], in [8], in [9], in [10] and in test [11] was “inactive” in each case. Besides, the Potency result in [13], in test [17], in [14] and in [15] was “inactive” throughout.

The values are drawn from PubChem BioAssay (NCATS).
